About 3,000 (1%) of roughly 290,000 compounds were called active. The sample holds actives, similar compounds and a random draw of the others, so the mix is not that of the screen. No stated cut-off is given here; in the data, active means inhibition mostly above about 36% (no sharp cut-off); inactive means mostly below about 34%.
Experiment: NOD1 signaling inhibitors, primary screen, cell-based, luminescence, uHTS (AID 1578);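 further: HEK-293T reporter cells stimulated with the NOD1 agonist gamma-tri-DAP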
Conditions: NOD1-driven NF-kB luciferase reporter cells, at 4 µM, active compounds read high

Row | Structure (SMILES) | inhibition
1 | Cc1ccc(Nc2nc(-c3cccs3)cs2)nc1 | 46% (active)
2 | Cc1ccnc(NC(=O)c2ccc(Cl)cc2Cl)n1 | 14.3% (inactive)
3 | Cc1cc(/C=C2\Cc3ccccc3C2=O)c(C)n1-c1ccccc1 | 63.8% (active)
4 | COc1ccc(NC(=O)NC2(C(=O)N3CCCCCC3)CCCCC2)cc1 | -9.8% (inactive)
5 | Cc1ccc(S(=O)(=O)c2nc(S(C)(=O)=O)sc2N2CCCC2)cc1 | -19.8% (inactive)
6 | O=C(N/N=C/C=C/c1ccccc1)c1cc(C2CC2)[nH]n1 | 0.1% (inactive)
7 | Cc1nc(SCn2nnc3ccccc3c2=O)nc(C)c1C | -13.8% (inactive)
8 | Cc1ccc(OCCCn2cc(C#N)c3ccccc32)cc1 | 26.6% (inactive)
9 | CCn1cc([N+](=O)[O-])c(C(=O)N2N=C(c3ccc(Cl)c(Cl)c3)CC2c2ccccc2O)n1 (centres undefined) | -14.7% (inactive)
10 | COc1ccccc1CNC(=O)c1ccoc1C | 47.6% (active)
11 | CCC(C)C(=O)Nc1cc(C(=O)OC)ccc1C(=O)OC (centres undefined) | -11.8% (inactive)
12 | CN(Cc1ccon1)Cc1cn(C)nc1-c1ccc2c(c1)OCCO2 | -26.3% (inactive)
13 | O=C(Nc1cccc(O)c1)c1ccc([N+](=O)[O-])cc1Cl | -22.7% (inactive)
14 | Cc1cccc(N(Cc2ccccc2)C(=O)CCl)c1 | -31.5% (inactive)
15 | CC/C(=N\NC(=O)c1ccc(Br)cc1)c1ccccc1 | -30.9% (inactive)
16 | O=S1(=O)CCOCCCN1Cc1cccc(F)c1 | -39.7% (inactive)
17 | Cc1oc(S(=O)(=O)N2CCOCC2)cc1C(=O)Nc1ccc(Cl)cc1 | 0.4% (inactive)
18 | COc1cccc(-c2ccc(NC(=O)C3CCCN(CCCn4cccn4)C3)cc2)c1 (centres undefined) | -32.8% (inactive)
19 | Cc1ccc2c(c1)N(CCCC(=O)NCCCN1CCCC1=O)C(=O)CO2 | -14.9% (inactive)
20 | O=C(O)CSCC(=O)NCc1csc2ccc(Cl)cc12 | 0.3% (inactive)
21 | CCCc1cc(=O)n2[nH]c(NC(=O)c3ccco3)nc2n1 | 1.1% (inactive)
22 | COc1cc(C=O)ccc1OC(=O)c1ccc(C(C)C)cc1 | -9.5% (inactive)
23 | Cc1ccc(N=Nc2c(N)[nH]n3c(=O)cc(C)nc23)cc1 | -20.5% (inactive)
24 | CCCCN(C)Cc1cc(=O)oc2ccc3ccccc3c12 | -5.4% (inactive)

Row | Structure (SMILES) | inhibition
25 | COc1ccc2[nH]c3c4c(ccc3c2c1)C(=O)C=CC4=O | 51% (active)
26 | CSCCC(NC(=O)C1CCC(C)CC1)C(=O)N1CCN(c2ccccn2)CC1 (centres undefined) | 4.8% (inactive)
27 | Cc1csc(NC(=O)c2ccc(C(=O)Nc3nc(C)cs3)cc2)n1 | 2.7% (inactive)
28 | Cc1nn(Cc2c(F)c(F)c(F)c(F)c2F)c(C)c1NC(=O)c1c([N+](=O)[O-])c(C)nn1C | 10.1% (inactive)
29 | COc1ccc(C(=O)/C=C/c2cc(OC)c(O)c(OC)c2)c(F)c1 | 93.6% (active)
30 | CCOC(=O)c1c(Nc2ccccc2)sc(/C=C2\C=Nc3ccccc32)c1O | -68% (inactive)
31 | CO/N=C/c1ccc(Sc2ccc(C)cc2)c([N+](=O)[O-])c1 | 7.3% (inactive)
32 | COc1ccc(-c2nn(-c3ccccc3)cc2C(=O)O)cc1 | 18.9% (inactive)
33 | COc1ccc(C(=O)/C=C/Nc2ccc(S(=O)(=O)Nc3nc(C)cc(C)n3)cc2)cc1OC | -18.8% (inactive)
34 | COc1ccc(NC(=O)c2cc3ccc4c5ccccc5[nH]c4c3cc2O)cc1 | -6.7% (inactive)
35 | C[C@]12C=CC(=O)C=C1CC[C@@H]1C2C(O)C[C@@]2(C)C1CC[C@]2(O)C(=O)COC(=O)CCC(=O)NC(CC(=O)O)C(=O)O (some centres undefined) | -8.1% (inactive)
36 | Cc1ccc(Cn2c(S(=O)(=O)O)nc3ccccc32)cc1 | -25.7% (inactive)
37 | O=C(NC(=O)c1cccc(Cl)c1)OC[C@@H]1CCCN2CCCCC12 (some centres undefined) | 14.2% (inactive)
38 | Cc1cc(Cl)ccc1OCC(=O)Nc1ccncc1 | 23.8% (inactive)
39 | Cc1nc2sc(C(c3ccc(F)cc3)N3CCOCC3)c(O)n2n1 (centres undefined) | 0.4% (inactive)
40 | CC(=O)NCc1ccc(C(=O)CCl)s1 | 88.3% (active)
41 | CC(C)c1nc2ccccc2n1CC(O)COC1CCCCC1 (centres undefined) | -23.2% (inactive)
42 | COC(=O)C1=C(C)NC(=O)NC1c1cn(-c2ccccc2)nc1-c1cccs1 (centres undefined) | -21.3% (inactive)
43 | Cn1c(N)c(C(=O)CCl)c(=O)n(Cc2ccccc2)c1=O | 43.7% (inactive)
44 | COc1ccc(O)c(C2(O)C(=O)c3ccccc3C2=O)c1 | 0.1% (inactive)
45 | O=C(O)c1ccc(S(=O)(=O)c2ccc3c(c2)C(=O)N(c2ccc(O)cc2)C3=O)cc1 | -1.2% (inactive)
46 | O=C(NN/C(=N/S(=O)(=O)c1ccc(Cl)cc1)c1ccccc1)c1ccc(O)cc1 | -79.7% (inactive)
47 | CCCn1c(N)c(Sc2ccccc2)c(=O)n(CCC)c1=O | 17.2% (inactive)
48 | O=C(Nc1ccccc1)c1nnsc1S(=O)(=O)c1ccc(Cl)cc1 | 67.9% (inactive)

Row | Structure (SMILES) | inhibition
49 | O=C1COc2ccc(S(=O)(=O)NCc3ccccc3)cc2N1 | -13.7% (inactive)
50 | O=C(Nc1cccc(Cn2cccn2)c1)c1cc2c(s1)CCCC2 | 34.5% (active)
51 | O=C(N/N=C/c1ccc(OCc2ccccc2)cc1)c1ccncc1 | -35.1% (inactive)
52 | CCC(=O)N1c2ccc(S(=O)(=O)N3CCN(C)CC3)cc2CC1C (centres undefined) | -8.9% (inactive)
53 | CC(=O)Nc1ccc(S(=O)(=O)NCc2ccc(C)cc2)cc1 | 2.4% (inactive)
54 | CC(Sc1nnc(CC(=O)Nc2ccccc2F)n1C)C(=O)Nc1nccs1 (centres undefined) | -32.4% (inactive)
55 | N#CC(c1nc2ccccc2nc1OCCO)S(=O)(=O)c1ccccc1 (centres undefined) | -3.6% (inactive)
56 | O=C(COc1ccc(S(=O)(=O)N2CCOCC2)cc1Cl)NCc1ccccn1 | -57.1% (inactive)
57 | CCCC(=O)NC(C)c1nc2ccccc2n1C(C)C (centres undefined) | -2.5% (inactive)
58 | O=C(CN1CCCCCCC1)N/N=C/c1ccc([N+](=O)[O-])o1 | 8.4% (inactive)
59 | Cc1ccc(OCc2nnc(SCC(N)=O)n2N)cc1 | -1.8% (inactive)
60 | COc1ccc(N(CC(=O)NCc2ccco2)C(=O)CCC(=O)Nc2nccs2)c(OC)c1 | -20.5% (inactive)
61 | CCOC(=O)N(NC(=O)C(O)(c1ccccc1)c1ccccc1)c1ccccc1 | -25.2% (inactive)
62 | Cc1cccc(C)c1Nc1nnc(SCC(=O)Nc2cc(S(=O)(=O)N3CCCCC3)ccc2Cl)s1 | 44.5% (inactive)
63 | O=C(O)CCCCCNC(=O)CCn1cnc2ccccc2c1=O | 21.1% (inactive)
64 | Cc1ccc(S(=O)(=O)/N=C(/c2ccccc2)N2CCOCC2)cc1 | 7.1% (inactive)
65 | O=S(=O)(Nc1cc(Sc2cccc3cccnc23)c(O)c2ccccc12)c1ccccc1 | 109% (active)
66 | Cc1cc(C)cc(NC(=O)COc2ccc(C(=S)N3CCOCC3)cc2)c1 | -14.5% (inactive)
67 | CN(C)S(=O)(=O)c1cccc(C(=O)OCC(=O)Nc2sccc2C#N)c1 | 5.6% (inactive)
68 | COc1ccc(C(=O)N(Cc2ccco2)Cc2cccs2)c(O)c1 | 29.1% (inactive)
69 | CCOC(=O)C(C)NC(=O)c1cn(-c2ccc(OC)cc2)c(=O)c2ccccc12 (centres undefined) | 1.9% (inactive)
70 | COc1ccc(NC(=O)CS(=O)(=O)c2ccc(F)cc2)cc1 | -5.8% (inactive)
71 | CCCNCc1cc(OC)c(OCC(=O)Nc2ccccc2)cc1Br | -23.4% (inactive)
72 | CCn1cc(C(=O)NCC(OC)OC)c(=O)c2cc(S(=O)(=O)N(C)C3CCCCC3)ccc21 | 59% (active)

Row | Structure (SMILES) | inhibition
73 | COc1ccc(OC)c(C(=O)NC(CC(N)=O)c2ccc(NCCOc3ccccc3)c([N+](=O)[O-])c2)c1 (centres undefined) | -4% (inactive)
74 | O=C(O)c1ccc(Nc2nc3c(s2)CCCC3)cc1 | 69.2% (active)
75 | COc1ccc(S(=O)(=O)N(C)c2ccc(C(=O)NC3CCCC3)cc2)cc1 | -11.8% (inactive)
76 | O=C(CCCOc1ccccc1)Nc1nncs1 | 2.6% (inactive)
77 | CN(Cc1ccc2nonc2c1)Cc1nc(Cc2cccc(F)c2)no1 | -14.8% (inactive)
78 | O=C(Nc1ccc(S(=O)(=O)N2CCCCC2)cc1)c1ccncc1 | 9.7% (inactive)
79 | COC(=O)c1c(C)noc1-c1ccc(Cl)cc1 | -8.4% (inactive)
80 | Cc1cc(/C=c2/sc3nc4ccccc4n3c2=O)c(C)n1-c1ccccn1 | 74.4% (active)
81 | Oc1ccc(/C=N/NC(=S)N2CCOCC2)cc1 | 4.2% (inactive)
82 | COc1ccc(CNc2cccc3[nH]c(C(F)(F)F)nc23)cc1OC | -14.9% (inactive)
83 | Cc1cc(C)n(-c2ccc(C(=O)Nc3ccccn3)cc2)n1 | -30.3% (inactive)
84 | Cc1ccc(Cl)cc1N1CCN(S(=O)(=O)c2ccc3[nH]c(=O)ccc3c2)CC1 | 5.1% (inactive)
85 | COc1ccccc1CC(=O)NC1CC1 | -10.2% (inactive)
86 | COc1ccc2c(C)cc(SCC(=O)Nc3cc(C(N)=O)cc(C(N)=O)c3)nc2c1 | -7% (inactive)
87 | CCN1/C(=C2\SC(=S)N(Cc3ccccc3)C2=O)Sc2ccccc21 | 4.6% (inactive)
88 | CCOc1cc2[nH]c(=O)n(CCC(=O)NCCc3ccccc3)c(=O)c2cc1OCC | -0.5% (inactive)
89 | COc1nc(Nc2ccccc2F)nc(OC)n1 | -28.1% (inactive)
90 | C=CCSc1nnc(N2C(=O)C(O)=C(C(=O)c3ccco3)C2c2ccccc2F)s1 (centres undefined) | -10.7% (inactive)
91 | O=C(NCc1cccnc1)c1ccc2c(c1)C(=O)N(Cc1ccccc1)C2=O | -4.4% (inactive)
92 | CCOC(=O)c1[nH]cnc1C(=O)Nc1cccc(OC)c1 | -3.5% (inactive)
93 | Oc1ccc(Cc2ncc(C(F)(F)F)cc2Cl)cc1 | 5.6% (inactive)
94 | Cn1nnc(NC(=O)c2ccc([N+](=O)[O-])cc2Cl)n1 | 11.3% (inactive)
